From PubChem BioAssay come the findings set out here.

What is called inhibition is the drop in the measured response relative to a control, in per cent.

Unmarked numbers belong to inactive results. No rule for the calls is given here.

Sequence of Pantothenate synthetase (Mycobacterium tuberculosis (strain ATCC 25618 / H37Rv)) (P9WIL5 whole entry, looked up): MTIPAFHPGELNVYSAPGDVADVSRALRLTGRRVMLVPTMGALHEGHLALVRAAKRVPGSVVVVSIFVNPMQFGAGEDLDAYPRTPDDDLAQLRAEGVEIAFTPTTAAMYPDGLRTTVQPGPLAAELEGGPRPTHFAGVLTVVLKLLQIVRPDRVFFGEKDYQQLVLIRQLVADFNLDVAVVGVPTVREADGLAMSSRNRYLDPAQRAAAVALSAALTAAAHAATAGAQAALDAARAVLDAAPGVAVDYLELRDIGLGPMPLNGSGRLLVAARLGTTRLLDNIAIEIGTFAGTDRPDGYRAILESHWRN

The assay has as its target Pantothenate synthetase (Mycobacterium tuberculosis (strain ATCC 25618 / H37Rv)) (UniProt P9WIL5). The experiment in a line: Recombinant Mtb pantothenate synthetase (PanC) inhibitors, coupled enzyme, confirmatory (AID 375).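 Also: 0% = full reaction with vehicle and 100% = no enzyme background.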 The following applies: coupled enzyme assay; at 10 µM, stronger effect = higher value.
As for `CSc1cccc(NC(=O)C2CCCN2S(=O)(=O)c2ccc3c(c2)CCC(=O)N3)c1` (stereo unspecified), the inhibition was 0%.

`C=CCNC(=O)CN(c1cccc(Br)c1)S(C)(=O)=O`: the inhibition is 0%.

Regarding `Cc1cc(C)nc(N2CCC(C(=O)NCc3cccc(C(F)(F)F)c3)CC2)n1`, the inhibition is 3%.

In the case of `O=S(=O)(NC1CCCCC1NS(=O)(=O)c1ccc(F)cc1)c1ccc(F)cc1` (stereo unspecified), the inhibition is 0%.

As for `CCn1c(=O)cc(OCC(=O)NC2CCCCC2)c2ccccc21`, the inhibition was 0%.

Regarding `Cc1cc(C)cc(OCC(=O)NC2=NCCS2)c1`, the inhibition was 0%.

For the compound `Cn1c(=O)c2c(nc(SCCCC#N)n2Cc2c(F)cccc2Cl)n(C)c1=O`, the inhibition was 0%.

For `COc1ccc2c(c1OC)C(=O)OC2C1c2c(cc3c(c2OC)OCO3)CCN1C` (stereo unspecified), the inhibition was 0%.

`COc1ccc(C(=O)Nc2ccc(S(=O)(=O)Nc3onc(C)c3C)cc2)cc1`: the inhibition is 1%.

`COc1cccc(-n2c(SC3CCOC3=O)nc3ccccc3c2=O)c1` (stereo unspecified): the inhibition is 2%.

As to `Cc1ccc(CCNC(=O)Cn2cccc2)cc1`, the inhibition is 0%.

As to `CCC(C)n1ncn(-c2ccc(N3CCN(c4ccc(OCC5COC(Cn6cncn6)(c6ccc(Cl)cc6Cl)O5)cc4)CC3)cc2)c1=O` (stereo unspecified), the inhibition was 8%.

`CC(C)CCn1c(=O)c2ccccc2n2c(CN(C)Cc3ccccc3)nnc12`: the inhibition was 0%.

As for `COc1ccccc1CNC(=O)CCn1c(=O)[nH]c2ccsc2c1=O`, the inhibition was 2%.

In the case of `COC(=O)c1sccc1NC(=O)c1csc(C)c1`, the inhibition is 6%.

Take `O=C(O)C1CCCN1c1ncnc2c1oc1ccccc12` (stereo unspecified): the inhibition was 0%.
